Hits are enriched below; roughly 4.6% of the tested compounds scored in any of these assays.
Tau FP inhib: blocks human tau fibril formation measured by polarization; P10636; K18 P301L tau heparin fibrillization, Alexa594 FP, 6 h; Potency, µM (series often up to 57.7 µM), hits mostly inhibitors; 0.39% of 280,000 active; AID 1468; also: nearly all actives have a fitted effect of over 55% in size
Target sequence (P10636 561-689 P618L limits assumed): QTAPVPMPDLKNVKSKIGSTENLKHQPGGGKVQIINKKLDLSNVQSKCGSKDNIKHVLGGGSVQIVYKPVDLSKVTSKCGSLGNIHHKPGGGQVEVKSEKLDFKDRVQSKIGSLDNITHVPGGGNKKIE
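Human K18 P301L fragment (15 uM unlabeled plus 0.24 uM Alexa 594-labeled) in 100 mM sodium acetate pH 7 with compound, aggregation induced by 20 uM heparin for 6 hr at 37 C. ThT (30 uM) added for 1 hr, then Alexa 594 FP read.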
TRb-SRC2 inh: inhibitors of human thyroid hormone receptor beta-SRC2 interaction; P10828; 0.065% of 280,000 active; Potency, µM (highest dose often 106 µM), hits mostly inhibitors; AID 1469; TRbeta-SRC2 peptide binding, fluorescence polarization; receptor liganded with 1 µM T3; also: nearly all actives have a fitted effect of over 50% in size
Target sequence (P10828 whole entry, looked up): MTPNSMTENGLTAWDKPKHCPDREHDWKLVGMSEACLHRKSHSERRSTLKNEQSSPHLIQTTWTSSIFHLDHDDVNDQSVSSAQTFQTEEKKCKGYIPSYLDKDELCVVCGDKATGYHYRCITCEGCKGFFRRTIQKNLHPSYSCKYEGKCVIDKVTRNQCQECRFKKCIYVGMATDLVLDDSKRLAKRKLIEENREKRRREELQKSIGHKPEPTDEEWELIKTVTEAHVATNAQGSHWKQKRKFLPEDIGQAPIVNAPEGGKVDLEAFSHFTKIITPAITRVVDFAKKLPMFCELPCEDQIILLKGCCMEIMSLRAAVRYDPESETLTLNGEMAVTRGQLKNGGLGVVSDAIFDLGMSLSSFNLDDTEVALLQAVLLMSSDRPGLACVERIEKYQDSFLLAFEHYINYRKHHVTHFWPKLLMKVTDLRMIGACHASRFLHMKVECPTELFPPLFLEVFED
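Quantitative HTS by FP: 0.6 uM TRb LBD, 20 nM labeled SRC2 20-mer, 1 uM T3, 5% DMSO; 5 hr ambient incubation; % activity per concentration and potencies from concentration series.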
Tau fibril ThT: blocks human tau fibril formation measured by thioflavin T | 2.1% of 270,000 active | recombinant tau K18 P301L, heparin-induced fibrillization, ThT fluorescence | P10636 | Potency, µM (highest dose often 57.4 µM), hits mostly inhibitors; also: nearly all actives have a fitted effect of over 55% in size
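In this qHTS, human K18 P301L tau is incubated with compound and heparin for 6 hr at 37 C, and Thioflavin T fluorescence then reports fibril load.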
Tau fluor cs: counter-screen for tau fibril formation inhibitors | tau K18 P301L Alexa594 fluorescence, heparin fibrillization | Potency, µM (series often up to 57.7 µM) | 0.93% of 280,000 active | AID 1463; also: nearly all actives have a fitted effect of over 55% in size
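Human tau K18 P301L (15 uM unlabeled, 0.24 uM Alexa 594-labeled) in 100 mM sodium acetate pH 7 with 20 uM heparin, 6 hr at 37 C. ThT 30 uM added, 1 hr ambient; Alexa 594 FP and total fluorescence read at 555/632 nm.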
TexasRed fluor: alters Texas Red total fluorescence, flagging assay interference | TRb/SRC2 Texas Red total fluorescence interference | Potency, µM (top dose mostly 106 µM) | 0.29% of 280,000 active; active = well fitted curve in either direction with a large enough effect; inconclusive = small, poorly fitted or top-dose-only effect
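Human TRb ligand-binding domain at 0.6 uM with 20 nM Texas Red SRC2 peptide in Tris buffer containing 1 uM T3 and 5% DMSO, incubated with compound 5 h at ambient temperature. Total fluorescence (555/632 nm) calculated as parallel + 2 × perpendicular.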
PNC inhibitor: inhibitors of perinucleolar compartment assembly. PC3M PTB-GFP, PNC prevalence imaging, 16 h; stronger effect = lower value. activity change (PNC), negative = inhibition, % at 10 µM. 3.1% of 140,000 active;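 active = readout at or below -70, meaning at least 70% loss of cells showing the perinucleolar compartment, a nuclear body marking cancer cells; inconclusive = readout between -30 and a set limit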
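PC3M cells stably expressing PTB-GFP, 750–1000 cells/well, treated 16 h at 37 °C with compound (23 nl of library stock), in duplicate. After paraformaldehyde fixation and Hoechst stain, imaged at 20x; PNC prevalence scored by image analysis.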
Large screens that a line does not name were inactive; [ ] = another dose, or the depositor's remark. Unless noted, calls follow the shape of the dose curve; as a rule, active = well fitted curve in the direction sought with a large enough effect; inconclusive = small, poorly fitted or top-dose-only effect, or another doubt; inactive = no such curve, though single readings can be large; an effect the other way counts as inactive or inconclusive.

CCN(CC)c1ccc(NC(=O)c2sc3ccccc3c2Cl)cc1	Tau fibril ThT 0.89µM, Tau fluor cs inconclusive (no result: PNC inhibitor)
COc1cc(OC)c(NC(=O)c2ccco2)cc1Cl	none
Cc1cc(C)n2nc(C(=O)Nc3nccs3)nc2n1	none
O=C(Nc1ccsc1C(=O)NC1CCCCC1)c1ccccc1	none
O=C(/C=C/c1ccncc1)c1cc(Cl)ccc1O	Tau fibril ThT 28µM, Tau fluor cs inconclusive (no result: PNC inhibitor)
Cc1nc(C)c(C(=O)Nc2ncc([N+](=O)[O-])s2)o1	Tau FP inhib inconclusive, Tau fibril ThT 25µM (no result: PNC inhibitor)
COc1ccc(N=Nc2cnc(C)nc2-c2ccccc2)cc1	Tau fibril ThT 18µM, Tau fluor cs inconclusive, PNC inhibitor -85
CC1=C(C(=O)Nc2ccccc2)C2(CCCCC2)C(C(N)=O)C(=S)N1 (stereo not given)	none
CN1CCN(CC(=O)Nc2ccc(Cl)cc2Cl)CC1	PNC inhibitor inconclusive
Cc1ccc(C(=O)CSc2n[nH]c(-c3ccco3)n2)cc1C	Tau fibril ThT inconclusive
CC(=O)NC(c1ccccc1)c1cc([N+](=O)[O-])c2cccnc2c1O (stereo not given)	Tau FP inhib inconclusive, Tau fibril ThT 10µM (no result: PNC inhibitor)
Cc1ccc(N2C(=O)[C@@H]3[C@H](C2=O)[C@H]2C=CC=NN2[C@@H]3C(=O)Nc2ccc(Cl)cc2)cc1	Tau fibril ThT inconclusive
COc1ccc2c(c1)c1nnc(SC)nc1n2C	Tau FP inhib inconclusive, PNC inhibitor -88
O=[N+]([O-])c1ccc(Cl)c(CN2CCC(O)CC2)c1	PNC inhibitor -124
Cc1cccc(N2CCN(CC(=O)Nc3ccccc3[N+](=O)[O-])CC2)c1C	Tau fibril ThT inconclusive
CN(C)/C=C(\C=N\OCc1ccc(Cl)cc1Cl)C(=O)Nc1ccc(Cl)c(Cl)c1	Tau fibril ThT inconclusive, Tau fluor cs 16µM[quencher]
Cc1cc2n(n1)C(c1c[nH]c3ccccc13)Nc1ccccc1-2 (stereo not given)	Tau FP inhib 28.2µM, Tau fibril ThT inconclusive, Tau fluor cs 25.1µM[quencher], PNC inhibitor inconclusive
COCCNC(=O)c1csc2c1CCCC2	PNC inhibitor inconclusive
CC(C(=O)Nc1cccc([N+](=O)[O-])c1)[n+]1ccccc1 (stereo not given)	Tau fibril ThT 22µM (no result: PNC inhibitor)
COC(=O)[C@@]1(Cc2ccc(OC)cc2)[C@@H]2[C@@H](CC(=O)[C@H]2CC(=O)C(=O)N(C)C)CN1C(=O)c1ccccc1	PNC inhibitor -88
CCSc1nnc(NC(=O)CSc2nc(C)cc(C)n2)s1	none
COc1cc(N=Nc2c(O)c3ccccc3[nH]c2=O)c(OC)cc1N=Nc1ccccc1	Tau fibril ThT 7.1µM, Tau fluor cs inconclusive (no result: PNC inhibitor)
CC1=CC(C)(C)N(S(=O)(=O)c2ccc(C)cc2)c2ccc(C)cc21	PNC inhibitor -90
COc1ccccc1OCCNc1cc(N2CCCCC2)ccc1[N+](=O)[O-]	Tau fibril ThT inconclusive
c1cnc2c(c1)ccc1cccnc12	Tau FP inhib inconclusive, Tau fibril ThT 28µM
COc1ccccc1NC1=C(NC(C)=O)C(=O)c2ccccc2C1=O	Tau FP inhib inconclusive, Tau fibril ThT 20µM (no result: PNC inhibitor)
Oc1ccc(N=Nc2cccc(Cl)c2)cc1C=Nc1ccc(N2CCOCC2)cc1	Tau fibril ThT inconclusive
CCOC(=O)c1c(-c2ccccc2)csc1NC(=O)CSc1ccccc1	none
c1ccc2c(c1)[nH]c1c(N3CCCC3)ncnc12	none
Cc1cccc(C(=O)N/N=C/c2ccc(OCC(=O)N3CCCCC3)cc2)c1	Tau fibril ThT inconclusive
N#C/C(=C\c1ccc(-c2ccccc2Cl)o1)C(=O)Nc1nc2ccccc2s1	Tau fibril ThT 3.5µM
Cc1cc(C)cc(NC(=O)CCC(=O)Nc2cc(C)on2)c1	PNC inhibitor -100
CN(C)c1ccc(/C=C/C(=O)c2cc(Cl)ccc2O)cc1	Tau fibril ThT 4µM, Tau fluor cs inconclusive (no result: PNC inhibitor)
CCCCc1nc2ccccc2c(NC(=O)CN2CCCC2)c1CCC	PNC inhibitor -100
CC(Sc1ncc(C#N)c(N)n1)C(=O)Nc1ccccc1 (stereo not given)	PNC inhibitor -112
CSCCC(NC(=O)c1cc([N+](=O)[O-])ccc1Cl)C(=O)O (stereo not given)	PNC inhibitor -82
O=C(N/N=C/c1ccc(-c2cccc([N+](=O)[O-])c2)o1)c1cccs1	Tau fibril ThT inconclusive (no result: PNC inhibitor)
CCOC(=O)C1=NN(C(=O)c2ccc(C)cc2)C(O)(c2ccc(Cl)cc2)C1 (stereo not given)	Tau fibril ThT inconclusive
COc1ccc2nc(NC(=O)c3cccc(OCc4c(C)noc4C)c3)sc2c1	PNC inhibitor -91
CC1=C(C(=O)Nc2ccccc2C)C2(CCCCC2)C(C(N)=O)C(=S)N1 (stereo not given)	PNC inhibitor -85
O=C(O)CCC(NC(=O)C1CCCN1C(=O)OCc1ccccc1)C(=O)O (stereo not given)	none (no result: PNC inhibitor)
Cc1cc(Br)cc2c1N(Cc1ccccc1OC(C)C)C(=O)C2=O	Tau FP inhib inconclusive, Tau fibril ThT 25µM, Tau fluor cs inconclusive (no result: PNC inhibitor)
Cn1c(N=Nc2ccccc2)nc2ccccc21	none
O=C(Oc1ccc(NC2=C(Cl)C(=O)c3ccccc3C2=O)cc1)c1ccc([N+](=O)[O-])cc1	Tau FP inhib inconclusive, Tau fibril ThT 3.2µM, Tau fluor cs 2.8µM[quencher]
Cc1ccc(C)c(S(=O)(=O)N/N=C/c2cccnc2)c1	none
CCN(C(=O)Cn1cnc2onc(-c3ccc(F)cc3)c2c1=O)c1ccc(OC)cc1	Tau fluor cs inconclusive (no result: PNC inhibitor)
c1ccc(COc2ccc(Nc3ncnc4nc[nH]c34)cc2)cc1	Tau fibril ThT inconclusive, Tau fluor cs 14.1µM[quencher]
O=C(Nc1nc2ccc3ccccc3c2s1)c1ccc(N2CCCCC2)c([N+](=O)[O-])c1	Tau fibril ThT 4µM, PNC inhibitor inconclusive
Cc1cccc(CNc2cc(-c3ccoc3)ncn2)c1	Tau FP inhib inconclusive, Tau fibril ThT 18µM (no result: PNC inhibitor)
Cc1ccc(Cl)cc1NC(=O)c1ccccc1OCC(=O)Nc1ccc(Cl)cc1	Tau FP inhib inconclusive
Cc1nc2scc(-c3ccccc3)c2c(=O)o1	PNC inhibitor inconclusive
Fc1ccc(OCc2nc(-c3cccs3)no2)cc1	none (no result: PNC inhibitor)
COc1ccc(C(=O)/C=C/C(=O)N(Cc2ccccc2)C(C(=O)NC2CCCCC2)c2ccncc2)c(O)c1 (stereo not given)	PNC inhibitor -86
Cc1ccc(/C=C2\SC(=S)N(C3CCS(=O)(=O)C3)C2=O)cc1 (stereo not given)	Tau FP inhib inconclusive, Tau fibril ThT inconclusive (no result: PNC inhibitor)
COc1ccccc1OCCNC(=O)c1cc(F)c(F)cc1Cl	none
CCC(C)(C)NC(=O)C(c1ccc(C)cc1)N(Cc1ccco1)C(=O)Cn1nnc2ccccc21 (stereo not given)	PNC inhibitor -100
COc1cccc(C(=O)Nc2ccc(NC(=O)c3ccc(C(C)(C)C)cc3)cc2)c1	none (no result: PNC inhibitor)

Compound activity from PubChem BioAssay.
